Measurements: PubChem BioAssay AID504834 (National Center for Advancing Translational Sciences (NCATS), 2011)
In all, about 320,000 compounds went through this assay and about 22,000 (6.9%) were called active. Another 27% or so got no clear call; they are omitted. The entries come from a sample that favours actives as a whole. Unmarked numbers belong to inactive results. Calls follow the shape of the dose curve; as a rule, active = well fitted inhibition curve with a large enough effect; inconclusive = small, poorly fitted or top-dose-only effect, or another doubt; inactive = no such curve, though single readings can be large or run the other way.

assay: Primary qHTS for delayed death inhibitors of the malarial parasite plastid, 96 hour incubation; conditions: P. falciparum luciferase reporter growth; series mostly up to 28.7 µM; activity change, negative = inhibition: at the top concentration
Procedure, shortened: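 Infected RBCs, 2% Hct / 0.05% parasitemia final; luciferase-reporter P. falciparum; cpd 96 h, 37 C, 5% CO2; luciferase detection reagent; luminescence.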
% is scaled to controls: 0 for no effect and ±100 for the full control effect; potency is read from the fitted curve at half-maximal effect.

Structure (SMILES) | activity change, negative = inhibition | Potency
Cc1ccc(S(=O)(=O)N2CCCC2C(=O)NCc2ccco2)cc1 (stereo not given) | -13.6% [at 5.75 µM] | 
Fc1cc(F)c2nc(N3CCOCC3)sc2c1 |  | 3.7 µM (active)
O=C(c1cc2cc(F)ccc2[nH]1)N1CCN(c2ccc(F)cc2)CC1 | -27.8% | 
CCc1nc2sc3c(Cl)ncnc3c2c2c1CCCC2 | 16.4% | 
COc1ccc(C(C(=O)NC2CCCCC2)N(C(=O)CCl)c2ccccc2Cl)cc1 (stereo not given) |  | 0.294 µM (active)
O=C(O)[C@@H](S)[C@H](S)C(=O)O |  | 1.69 µM (active)
CCC1(C(=O)c2ccccc2)C(c2cccc([N+](=O)[O-])c2)C1(C(=O)OC)C(=O)OC (stereo not given) |  | 13.1 µM (active)
Cc1ccc(C)c(N2CCN(C(=O)CCCCn3c(=O)[nH]c4ccccc4c3=O)CC2)c1 | 8.49% | 
Cc1ccc(S(=O)(=O)N(C)C)cc1NC(=O)COC(=O)/C=C/c1cccs1 | -0.398% | 
COc1cccc(CN(C)CC(=O)NCc2ccccc2Cl)c1OC | -23.3% | 
Cc1cccc(N2CCN(C(=O)COCc3cc(-c4ccc5c(c4)OCO5)on3)CC2)c1C | 63.5% | 
O=C(NC1CCCCC1)c1cc(C2CC2)on1 | 90.7% | 
O=C(c1ccccc1)c1ccc(C(=O)N2CCN(c3ccccc3)CC2)cc1 | -13.6% | 
CCCCCNC(=O)C1c2ccccc2Oc2ccccc21 | 0% | 
CCc1noc(C)c1C(=O)Oc1ccc(N(C)S(=O)(=O)c2ccc(C)c(C)c2)cc1 | 2.36% | 
O=C(Cn1nnc(-c2ccccc2)n1)NC(=O)NC1CCCC1 | 16.9% | 
Cc1ccc(NC(=S)N(CCN(C)C)Cc2cccs2)cc1C | 14.5% | 
CCC(CC)NC(=O)/C=C/c1cccc([N+](=O)[O-])c1 | -22.9% | 
Cc1cccc(NC(=S)NC(=O)c2ccc(Br)o2)c1 | 48.5% | 
O=C(Nc1ccc2c(c1)OCO2)C1CC1(Cl)Cl (stereo not given) | 161% | 
COC(=O)c1[nH]c2ccc(Br)cc2c1NC(=O)Oc1ccccc1 | 91.2% | 
Cc1ccc(CSc2ccc(S(=O)(=O)N3CCCCC3)cn2)cc1 | 17.7% | 

Structure (SMILES) | activity change, negative = inhibition | Potency
CCN(CC)S(=O)(=O)c1ccc2[nH]c(=O)cc(C(=O)N(C)C3CCS(=O)(=O)C3)c2c1 (stereo not given) | -24.5% | 
CC(=O)c1c(C)[nH]c(=S)c(C#N)c1-c1ccc(F)cc1 | 24.5% | 
CC(=O)N1N=C(c2ccncc2)OC1(Cc1ccccc1)Cc1ccccc1 |  | 11.7 µM (active)
CCOC(=O)N1CCN(Cc2nc(Cc3cccc(C(F)(F)F)c3)no2)CC1 |  | 9.28 µM (active)
COc1ccc(S(=O)(=O)NNC(=O)Nc2ccc(C)cc2)c(OC)c1 | 16.2% | 
Cc1ccccc1NC(=S)N(CCCN1CCOCC1)Cc1cccs1 |  | 3.7 µM (active)
O=S(=O)(c1ccc(Br)c2ccccc12)N1CCOCC1 | -21.3% | 
C=CCn1c(SCc2c(C(=O)OC)sc(N)c2C(=O)OC)nnc1-c1ccc(Cl)cc1 |  | 3.29 µM (active)
COc1ccc(-c2nn(-c3ccccc3)cc2/C=N/Nc2ccccn2)cc1OC |  | 3.7 µM (active)
CSc1ccc(CNC(=O)c2ccc(NC(=O)C3=CSCCO3)cc2)cc1 |  | 7.38 µM (active)
COCCNc1nnc(SCC(=O)NNC(=O)c2ccco2)s1 | -15.4% | 
COCCCNS(=O)(=O)c1cccc(S(=O)(=O)c2cccc(S(=O)(=O)NCCCOC)c2)c1 | 0% | 
CC(=O)N/C(=C\c1ccccc1)C(=O)OC(C)C(=O)N(C)c1ccccc1 (stereo not given) | 22.6% | 
COC(=O)c1ccc(OC(=O)c2cnccn2)cc1 | -0.0686% | 
Fc1ccc(-c2csc(-c3ccc(C4SCCS4)cc3)n2)cc1F | 96.5% | 
Cc1ccn2c(=O)c(NC(=O)c3cccc4ccccc34)c(C)nc2c1 | -9.77% | 
CSc1ccc(NC(=O)/C=C/C(=O)O)cc1 | 10.9% | 
COc1ccc(CCNc2ncnc3c2nnn3Cc2ccccc2)cc1 |  | 2.94 µM (active)
O=C(Cn1cnc2ccccc2c1=O)Nc1cccc(S(=O)(=O)N2CCCCC2)c1 | -2.35% | 
COc1c(O)cc2oc(-c3ccc(O)c(O)c3)cc(=O)c2c1O | 81.9% | 
O=C(O)CSCC(=O)Nc1ccc(C(F)(F)F)cc1 | -5.68% | 
CC1CCCCC12NC(=O)N(CC(=O)OCC(=O)NCc1ccc(F)cc1)C2=O (stereo not given) | 7.88% | 

Structure (SMILES) | activity change, negative = inhibition | Potency
COc1cccc(-n2nc(C(=O)N3CCN(Cc4ccccc4)CC3)c3ccccc3c2=O)c1 |  | 5.22 µM (active)
COc1ccc(OC)c(/C=N/NC(=O)c2ccc[n+](CC(=O)c3ccccc3)c2)c1 | 13.8% | 
O=C(CN1CCN(c2ccccc2)CC1)Nc1ccc(F)cc1 | 10.7% | 
COc1ccc(NC(=O)c2cc(-c3cc(OC)c(OC)c(OC)c3)nc3ccccc23)c(OC)c1 |  | 2.62 µM (active)
CC(NC(=O)c1cc(=O)[nH]c2ccccc12)c1ccc(F)cc1F (stereo not given) | -2.79% | 
O=C(COc1coc(CN2CCN(c3ccccc3)CC2)cc1=O)Nc1ccccc1F | 2.2% | 
CNC(=O)COC(=O)c1cc(-c2ccc(OC)cc2)nc2ccccc12 | 65.2% | 
COc1ccc(CCNC(=O)CSc2nc(-c3ccc(OC)c(OC)c3)ccc2C#N)cc1 |  | 10.4 µM (active)
Cc1cccc(NC(=O)c2ccc3c(=O)n(CC4CCCO4)c(=S)[nH]c3c2)c1 (stereo not given) | 2.86% | 
Cc1cc(C)cc(N(CC(=O)NCC2CCCO2)S(=O)(=O)c2c(C)noc2C)c1 (stereo not given) | -10.5% | 
CC1Cc2cc(/C(O)=C3\C(=O)C(=O)N(Cc4cccnc4)C3c3ccccc3F)ccc2O1 (stereo not given) | -3.96% | 
CC(Oc1ccc(F)cc1)C(=O)N1CCN(c2ncccn2)CC1 (stereo not given) | 7.12% | 
CCCn1c(=O)c2c(C(F)(F)F)cc(-c3cccs3)nc2n(CCC)c1=O | -4.47% | 
CC(=O)Nc1ccc(NC(=O)CSC2=NS(=O)(=O)c3ccccc3N2)cc1 | 66% | 
Cc1cccn2cc(-c3cccc(S(=O)(=O)N4CCCCC4)c3)nc12 | 5.08% | 
Cc1ccc(NC(=O)COc2ccc(-n3ccnc3)cc2)cc1Cl |  | 2.94 µM (active)
C/C(=N\NC(=S)NCc1ccccc1)c1ccc(Cl)cc1 | -8.47% | 
COc1cc(OC)c(OC)cc1CN1CCN(C(=O)c2cccc3ccccc23)CC1 | -24% | 
Cc1ccc(Cn2c(C)c3cnn(CC(=O)NCc4ccccn4)c(=O)c3c2C)cc1 | 31.5% | 
Cc1cccc(N(C(=O)c2sc(C)nc2C)C(C(=O)NCC2CCCO2)c2ccccc2)c1 (stereo not given) | -28.1% | 
O=C(Nc1sc2c(c1C(=O)O)CCC2)c1ccccc1F | 1.99% | 
